Reference: PubChem BioAssay (NCATS)
Values joined by “and” are separate entries in the source; they are usually repeats but may differ in a detail not shown here. Identical values can stand only once. Inconclusive results are not listed. Unmarked numbers belong to inactive results. Active and inactive are the calls of the source. The call rests on the fitted dose curve; in most records, active means well fitted cell-killing curve with a large enough effect; inconclusive means small, poorly fitted or top-dose-only effect; inactive means no such curve, though single readings can be large or run the other way.
On the % scale 0 is the no-effect control and ±100 the full control effect; potency means the concentration at half of the fitted maximal effect.

Assay: qHTS of pediatric cancer cell lines to identify multiple opportunities for drug repurposing: Primary screen for MG 63 (6-TG R) cells (AID 1347105); further: nearly all actives have a fitted effect of over 50% in size
Settings: MG 63 (6-TG R) viability, CellTiter-Glo, 48 h; series mostly up to 46 µM; activity change, negative = cytotoxic: at the top concentration
Source text: Drug repurposing or repositioning has been offered as a strategy for drug development in oncology programs. This approach has special potential for childhood cancers and other rare or orphan diseases, where the expected return on new drug development has been a disincentive to pharmaceuticals. […] In this project we exploit the poly-pharmacology of drugs to discover new indications via phenotypic screening of a panel of 19 well-characterized cell lines derived from solid tumors seen in children and adolescents. The goal is to identify approved drugs with previously unrecognized anticancer properties that has the potential to reveal new mechanisms and biological processes involved in carcinogenesis or drug resistance. We employed a titration-based paradigm (quantitative high-throughput screening or qHTS), where all compounds were tested at multiple concentrations for their effect on cell viability. Concentration-response curves (CRCs) were derived directly from the primary screen, and both potency and efficacy values were used to identify compounds with robust bioactivity profiles. We screened the NIH Chemical Genomics Center (NCGC) Pharmaceutical Collection (NPC) and Mechanism Interrogation Plate (MIPE) small molecule collections of approved and investigational compounds against these cell lines; and measured metabolically active cells after 48 hours of compound treatment as a proxy for cell viability. […] Assay Submitter: Nathalia J. Martinez, National Center for Advancing Translational Sciences, National Institutes of Health, Rockville, MD, USA; email: natalia.martinez@nih.gov Shen, M et al. Quantitative high-throughput phenotypic screening of pediatric cancer cell lines identifies multiple opportunities for drug repurposing. Oncotarget 2017 Dec 19;9(4):4758-4772. PMID 29435139.
The cells were obtained from University of North Carolina (UNC), Pediatric Preclinical Testing Program (PPT), and Coriell Institute (CI). qHTS cell viability assay: Cells were assayed in growth media at a density of 500-1,000 cells/well. Five microliters of cells were dispensed into 1,536-well, white, solid-bottom, TC-treated plates (Greiner Bio One) using a multidrop dispenser and incubated at 37 degrees C, 5% CO2, under a humidified atmosphere for 5 hours. Twenty-three nanoliters of compounds and controls (neutral control DMSO or positive control bortezomib at final concentration of 2.3 µM) were subsequently transferred by Kalypsys pintool. For primary screens, the MIPE collection was tested at 11-point dilutions (final concentrations range from 0.78 nM to 46 µM) and the NPC collection at 8-point dilutions (final concentrations range from 0.59 nM to 46 µM). Compounds tested in follow-up screens were assayed at 11-point dilutions. Cells were incubated for 48 hours, followed by addition of 3 µL of CellTiter-Glo (Promega). After a 15 min incubation at room temperature, samples were analyzed for luminescence intensity using a ViewLux High-throughput CCD imager equipped with clear filters.
For `Clc1cccc(N2CCNCC2)c1`, the “activity change, negative = cytotoxic” value was -6.19%. With `Oc1cccc2cccnc12` the “activity change, negative = cytotoxic” value was 0.285%. For `Cc1cccc(C)c1NC(=O)CN1CCCC1=O`, the Potency was “inactive”. In the case of `CC1NCCOC1c1ccccc1` (stereo not given), the “activity change, negative = cytotoxic” value is reported as -23.2%. For `C[C@]12CC[C@H]3[C@@H](CCC4=CC(=O)CC[C@@H]43)[C@@H]1CC[C@@H]2OC(=O)CCc1ccccc1`, the “activity change, negative = cytotoxic” value was -6.37%. With `CC(C)=CC1C(C(=O)OCc2cccc(Oc3ccccc3)c2)C1(C)C` (stereo not given) the “activity change, negative = cytotoxic” value was -11.3%. In the case of `C=C1C[C@@H]2[C@H](CC[C@]3(C)C(=O)CC[C@@H]23)[C@@]2(C)C=CC(=O)C=C12`, the “activity change, negative = cytotoxic” value is reported as 16.2%. For `C#CCOC(C(=O)OCCN(C)C)(c1ccccc1)c1ccccc1`, the “activity change, negative = cytotoxic” value was -13.7%. In the case of `Cc1cc(SCc2sc(-c3ccc(C(F)(F)F)c(F)c3)nc2C)ccc1OCC(=O)O`, the “activity change, negative = cytotoxic” value is reported as 10%. For `C=CCN1CC[C@]23c4c5ccc(O)c4O[C@H]2C(=O)CC[C@@]3(O)[C@H]1C5`, the “activity change, negative = cytotoxic” value was 3.28%. For `Cn1c(CCCC(=O)O)nc2cc(N(CCCl)CCCl)ccc21`, the Potency was “inactive”. For `Cc1ccc2c(c1)C1CN(C)CCC1N2` (stereo not given), the “activity change, negative = cytotoxic” value was -11.4% [at 16.1 µM]. In the case of `C=C1CC[C@@]2(O)[C@H]3Cc4ccc(O)c5c4[C@@]2(CCN3CC2CC2)[C@H]1O5`, the “activity change, negative = cytotoxic” value is reported as -17.1%. For `CC[C@@H](CO)NC(=O)[C@@H]1C=C2c3cccc4[nH]cc(c34)C[C@H]2N(C)C1`, the “activity change, negative = cytotoxic” value was -28.9%. For `COC1(CS(=O)c2ccccc2)CCN(CCc2c[nH]c3ccc(F)cc23)CC1` (stereo not given), the “activity change, negative = cytotoxic” value was -26.6%. For `NCC1(CC(=O)O)CCCCC1`, the Potency was “inactive”. In the case of `COC[C@@H](NC(C)=O)C(=O)NCc1ccccc1`, the “activity change, negative = cytotoxic” value is reported as -26.7%. For `NCCc1cc(O)c(O)cc1O`, the “activity change, negative = cytotoxic” value was -2.11%. For `CC[N+]1(C)CCCC(OC(=O)C(O)(c2ccccc2)c2ccccc2)C1` (stereo not given), the “activity change, negative = cytotoxic” value was -14.5%. In the case of `CCC(C(N)=O)N1CCCC1=O` (stereo not given), the “activity change, negative = cytotoxic” value is reported as 0.167%. In the case of `Nc1ccncc1`, the “activity change, negative = cytotoxic” value is reported as -11.7%. In the case of `CNC(=O)c1ccc(N2C(=S)N(c3ccc(C#N)c(C(F)(F)F)c3)C(=O)C23CCC3)cc1F`, the Potency is reported as 11.8 µM (active). With `CN(C)[C@@H]1C(=O)C(C(N)=O)=C(O)[C@@]2(O)C(=O)C3=C(O)c4c(O)cccc4[C@@](C)(O)[C@H]3C[C@@H]12` the Potency was “inactive”. For `N[C@@H]1C[C@H]1c1ccccc1`, the “activity change, negative = cytotoxic” value was -22.7%. With `CCCC(C)(COC(N)=O)COC(=O)NC(C)C` (stereo not given) the Potency was “inactive”. With `CC(C)=CCOc1c2occc2cc2ccc(=O)oc12` the “activity change, negative = cytotoxic” value was -12.7%. For `O=P1(NCCCl)OCCCN1CCCl` (stereo not given), the “activity change, negative = cytotoxic” value was -1.43%. In the case of `Cc1cccc(C)c1NC1=NCCCS1`, the “activity change, negative = cytotoxic” value is reported as -20.5%. For `CNCC(O)c1ccc(O)cc1` (stereo not given), the Potency was “inactive”. In the case of `CC(=O)[C@H]1CC[C@H]2[C@@H]3CC[C@H]4C[C@H](O)CC[C@]4(C)[C@H]3C(=O)C[C@]12C`, the “activity change, negative = cytotoxic” value is reported as -17.1%. In the case of `C[C@@H]1[C@@H](C(=O)C[C@H]2O[C@@H]3O[C@]4(C)CC[C@@H]5[C@H](C)CC[C@@H]([C@H]2C)[C@@]35OO4)O[C@@H]2O[C@]3(C)CC[C@H]4[C@H](C)CC[C@@H]1[C@@]24OO3`, the “activity change, negative = cytotoxic” value is reported as -23.3%. With `Oc1cc(Cl)ccc1Oc1ccc(Cl)cc1Cl` the Potency was 24.8 µM (active). For `CCN(C(C)=O)c1cccc(-c2ccnc3c(C#N)cnn23)c1`, the “activity change, negative = cytotoxic” value was -27.1%. With `C[C@@H]1O[C@@H](O[C@H]2C[C@@H](O)[C@]3(CO)[C@H]4[C@H](O)C[C@]5(C)[C@@H](C6=CC(=O)OC6)CC[C@]5(O)[C@@H]4CC[C@]3(O)C2)[C@H](O)[C@H](O)[C@H]1O` the Potency was 14.8 nM (active) and 33.5 nM (active). With `CN1C[C@H](CNC(=O)OCc2ccccc2)C[C@@H]2c3cccc4c3c(cn4C)C[C@H]21` the “activity change, negative = cytotoxic” value was -25.3%. In the case of `COc1ccc(Cc2nccc3cc(OC)c(OC)cc23)cc1OC`, the “activity change, negative = cytotoxic” value is reported as -3.91%. With `Fc1ccc(C(OCCN2CCN(CCCc3ccccc3)CC2)c2ccc(F)cc2)cc1` the Potency was 21.1 µM (active). For `NN=C(N)N`, the “activity change, negative = cytotoxic” value was -5.13%. For `Oc1ccccc1-c1ccccc1`, the “activity change, negative = cytotoxic” value was -14.4%. With `CCC(COC(=O)c1cc(OC)c(OC)c(OC)c1)(c1ccccc1)N(C)C` (stereo not given) the “activity change, negative = cytotoxic” value was -20.7%.
